Source: PubChem BioAssay (Tox21)
Records with an inconclusive call do not appear. Entries that show only a call come without a potency. Active and inactive are the calls of the source. Unless noted, calls come from the whole dose curve; as a rule, active = well fitted curve in the direction sought with a large enough effect in the repeat runs; inconclusive = weak or mixed curves; inactive = no such curve, though single readings can be large; an effect the other way counts as inactive or inconclusive.

Legend:
[1] = qHTS assay for small molecules that induce genotoxicity in human embryonic kidney cells expressing luciferase-tagged ATAD5 (AID 651632); note: nearly all actives have a fitted effect of over 15% in size; note: potency is the fitted concentration of half-maximal effect
Procedure, shortened: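 Genotoxicity read-out via ATAD5-luciferase: HEK293T cells, 16 hr compound incubation at 37C, Amplite detection.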

[2] = qHTS assay for small molecule agonists of the p53 signaling pathway - cell viability (AID 651633; calls by dose curve; note: nearly all actives have a fitted effect of over 30% in size; note: potency is the fitted concentration of half-maximal effect)
Procedure, shortened: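 p53RE-bla cells were treated with compound for 16 hours at 37 C. Cytotoxicity was then measured as CellTiter-Glo luminescence after 30 min at room temperature.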

[3] = qHTS assay for small molecules that induce genotoxicity in human embryonic kidney cells expressing luciferase-tagged ATAD5 - cell viability (AID 651634; calls by dose curve; note: nearly all actives have a fitted effect of over 25% in size; note: potency is the fitted concentration of half-maximal effect)
Procedure, shortened: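 Live-cell protease activity (CellTiter-Fluor, fluorescence) indicates viability. HEK293T cells with luciferase-tagged ATAD5; 15.5 hr compound treatment at 37C.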

[4] = qHTS assay for small molecule disruptors of the mitochondrial membrane potential - cell viability (AID 720634; calls by dose curve; note: nearly all actives have a fitted effect of over 20% in size; note: potency is the fitted concentration of half-maximal effect)
Procedure, shortened: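 Human hepatoma HepG2 cells were treated for 1 hr with test chemicals, then given m-MPI dye and CellTiter-Glo. Cell viability reflects luminescence proportional to cellular ATP.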

[5] = qHTS assay to test for compound auto fluorescence at 590 nm (red) in HepG2 cells (AID 720674)
Procedure, shortened: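 HepG2 cells, 2,000 per well in MEM with 10% FBS, attached overnight at 37 C, then got 23 nL compound or DMSO. After 1 hr at 37 C, 5% CO2, red fluorescence was read at 540/590 nm against Rose Bengal sodium as reference.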

[6] = qHTS assay to test for compound auto fluorescence at 535 nm (green) in HepG2 cells (AID 720675)
[7] = qHTS assay to test for compound auto fluorescence at 460 nm (blue) in HEK293 cells (AID 720678)
Procedure, shortened: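 Measured: blue fluorescence (Ex 405/Em 460 nm) of compound-treated HEK293 cells, incubated overnight at 37C with 5% CO2 and scaled to triamterene equivalents.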

[8] = qHTS assay to test for compound auto fluorescence at 590 nm (red) in HEK293 cells (AID 720679)
Procedure, shortened: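 Using HEK293 cells at 2,000 per well, the screen added 23 nL of each compound after cell attachment and incubated overnight (37C, 5% CO2). The plate reader then captured red-label fluorescence, Ex/Em 540/590nm.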

[9] = qHTS assay for small molecule disruptors of the mitochondrial membrane potential (AID 720635); note: potency is the fitted concentration of half-maximal effect
Procedure, shortened: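 HepG2 cells exposed to compound 1 hr at 37C, then Mito-MPS dye 30 min. Ratio read of aggregate (540/590 nm) versus monomer (490/535 nm) fluorescence.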

| Structure (SMILES) | Potency [1] | Potency [2] | Potency [3] | Potency [4] | Potency [5] | Potency [6] | Potency [7] | Potency [8] | Potency [9] |
| --- | --- | --- | --- | --- | --- | --- | --- | --- | --- |
| CC(CC(c1ccccc1)c1ccccc1)NC(C)(C)C (centres undefined) | inactive | inactive | inactive | inactive | inactive | inactive | inactive | inactive |  |
| CN(C)CC/C=C1/c2ccccc2CSc2ccccc21 | inactive | inactive | inactive | inactive | inactive | inactive | inactive | inactive |  |
| COc1ccc2c(c1)OC(C)(C)C(c1ccccc1)C2c1ccc(OCCN2CCCC2)cc1 (centres undefined) | inactive | 29.8 µM (active) | 26.6 µM (active) | inactive | inactive | inactive | inactive | inactive |  |
| OC1OC[C@@H](O)[C@H](O)[C@@H]1O (some centres undefined) | inactive | inactive | inactive | inactive | inactive | inactive | inactive | inactive |  |
| S=C1SCN(Cc2ccccc2)CN1Cc1ccccc1 | inactive | inactive | inactive | inactive | inactive | inactive | inactive | inactive |  |
| CN(C)CCOc1ccccc1Cc1ccccc1 (tested in a mixture with another compound) | inactive | inactive | inactive | inactive | inactive | inactive | inactive | inactive |  |
| N[C@H](CCC(=O)O)C(=O)O | inactive | inactive | inactive | inactive | inactive | inactive | inactive | inactive |  |
| CC(=O)N=c1sc(S(N)(=O)=O)nn1C | inactive | inactive | inactive | inactive | inactive | inactive | inactive | inactive |  |
| CCN(CC)CCC(=O)N1c2ccccc2Sc2ccc(C(F)(F)F)cc21 | inactive | inactive | inactive | inactive | inactive | inactive | inactive | inactive |  |
| Cc1cc(C(=O)NNCc2ccccc2)no1 | inactive | inactive | inactive | inactive | inactive | inactive | inactive | inactive |  |
| C[C@]12CC[C@@H]3c4ccc(O)cc4CC[C@H]3[C@@H]1CC[C@@H]2OP(=O)(O)O | inactive | inactive | inactive | inactive | inactive | inactive | inactive | inactive |  |
| O=C(OC1C[C@@H]2CC3C[C@H](C1)N2CC3=O)c1c[nH]c2ccccc12 (some centres undefined) | inactive | inactive | inactive | inactive | inactive | inactive | inactive | inactive |  |
| C[C@]12CCC(=O)C=C1CC[C@@H]1[C@@H]2[C@@H](O)C[C@@]2(C)[C@H]1CC[C@]2(O)C(=O)COP(=O)(O)O | inactive | inactive | inactive | inactive | inactive | inactive | inactive | inactive |  |
| CCN(CC)CCCC(C)Nc1cc(/C=C/c2ccccc2Cl)nc2cc(Cl)ccc12 (centres undefined) | inactive | inactive | inactive | inactive | inactive | inactive | inactive | inactive |  |
| NS(=O)(=O)c1cc2c(cc1Cl)NC(Cc1ccccc1)NS2(=O)=O (centres undefined) | inactive | inactive | inactive | inactive | inactive | inactive | inactive | inactive |  |
| NNc1nnc(Cc2ccncc2)c2ccccc12 | inactive | inactive | inactive | inactive | inactive | inactive | inactive | inactive |  |
| CC(=O)O[C@H]1CC[C@@]2(C)C(=CC[C@@H]3[C@@H]2CC[C@]2(C)C(c4cccnc4)=CC[C@@H]32)C1 | inactive | inactive | inactive | inactive | inactive | inactive | inactive | inactive |  |
| CC(C)=CCC/C(C)=C/C=C/C(C)=C/C=C/C(C)=C/C=C/C=C(C)/C=C/C=C(C)/C=C/C=C(\C)CCC=C(C)C | inactive | inactive | inactive | inactive | inactive | inactive | inactive | inactive |  |
| CCCCC/C=C\CCC(=O)N[C@H]1[C@H](Oc2c3cc4cc2Oc2ccc(cc2Cl)[C@@H](O[C@@H]2O[C@H](CO)[C@@H](O)[C@H](O)[C@H]2NC(C)=O)[C@@H]2NC(=O)[C@H](NC(=O)[C@@H]4NC(=O)[C@H]4NC(=O)[C@@H](Cc5ccc(c(Cl)c5)O3)NC(=O)[C@H](N)c3ccc(O)c(c3)Oc3cc(O)cc4c3)c3ccc(O)c(c3)-c3c(O[C@H]4O[C@H](CO)[C@@H](O)[C@H](O)[C@@H]4O)cc(O)cc3[C@@H](C(=O)O)NC2=O)O[C@H](CO)[C@@H](O)[C@@H]1O | inactive | inactive | inactive | inactive | inactive | inactive | inactive | inactive |  |
| CCOC(=O)Oc1c(OC)cc(C(=O)O[C@@H]2C[C@@H]3CN4CCc5c([nH]c6cc(OC)ccc56)[C@H]4C[C@@H]3[C@H](C(=O)OC)[C@H]2OC)cc1OC | inactive | inactive | inactive | 10.1 µM (active) | inactive | inactive | inactive | inactive |  |

| Structure (SMILES) | Potency [1] | Potency [2] | Potency [3] | Potency [4] | Potency [5] | Potency [6] | Potency [7] | Potency [8] | Potency [9] |
| --- | --- | --- | --- | --- | --- | --- | --- | --- | --- |
| CN1[C@@H]2CC[C@H]1CC(OC(c1ccccc1)c1ccccc1)C2 (some centres undefined) | inactive | inactive | inactive | inactive | inactive | inactive | inactive | inactive |  |
| CCC(Oc1ccccc1)C(=O)N[C@@H]1C(=O)N2[C@@H]1SC(C)(C)[C@@H]2C(=O)O (some centres undefined) | inactive | inactive | inactive | inactive | inactive | inactive | inactive | inactive |  |
| C/C1=C2N=C(/C=C3N=C(/C(C)=C4\[N-]C(C(CC(N)=O)C4(C)CCC(=O)NCC(C)OP(=O)([O-])OC4C(CO)OC(n5cnc6cc(C)c(C)cc65)C4O)C4(C)N=C1C(CCC(N)=O)C4(C)CC(N)=O)C(CCC(N)=O)C\3(C)C)C(CCC(N)=O)C/2(C)CC(N)=O.[CH3-].[Co+3] (centres undefined) | inactive | inactive | 23.7 µM (active) | inactive | inactive | inactive | inactive | inactive |  |
| C[C@H](/C=C/[C@H](C)C(C)(C)O)[C@H]1CC[C@H]2/C(=C/C=C3C[C@@H](O)C[C@H](O)C3)CCC[C@]12C | inactive | 8.41 µM (active) | inactive | inactive | inactive | inactive | inactive | inactive |  |
| CCCOc1cc(N)ccc1C(=O)OCCN(CC)CC | inactive | inactive | inactive | inactive | inactive | inactive | inactive | inactive |  |
| CC(CN1c2ccccc2Sc2cccnc21)N(C)C (centres undefined) | inactive | inactive | inactive | inactive | inactive | inactive | inactive | inactive |  |
| CN1CCC(OC(=O)C(Oc2ccc(Cl)cc2)Oc2ccc(Cl)cc2)CC1 | inactive | inactive | inactive | inactive | inactive | inactive | inactive | inactive |  |
| CN(C)CCCN1c2ccccc2C(C)(C)c2ccccc21 | inactive | inactive | inactive | inactive | inactive | inactive | inactive | inactive |  |
| CC#CCC(C)[C@H](O)/C=C/[C@@H]1[C@H]2c3cccc(CCCC(=O)O)c3O[C@H]2C[C@H]1O (some centres undefined) | inactive | inactive | inactive | inactive | inactive | inactive | inactive | inactive |  |
| CCCCC(F)(F)[C@@]1(O)CC[C@H]2[C@@H](CC(=O)[C@@H]2CCCCCCC(=O)O)O1 | inactive | inactive | inactive | inactive | inactive | inactive | inactive | inactive |  |
| CCN(CC)CCOc1ccccc1OC | inactive | inactive | inactive | inactive | inactive | inactive | inactive | inactive |  |
| CCC(=O)O[C@]1(C(=O)CCl)[C@@H](C)C[C@H]2[C@@H]3C[C@H](F)C4=CC(=O)C=C[C@]4(C)[C@@]3(F)[C@@H](O)C[C@@]21C | inactive | inactive | inactive |  | inactive | inactive | inactive | inactive | 11.9 µM (active) |
| CCCCCCCCCCCC(=O)N(CCO)CCO | inactive | inactive | inactive | inactive | inactive | inactive | inactive | inactive |  |
| CN[C@H]1CCc2cc(OC)c(OC)c(OC)c2-c2ccc(OC)c(=O)cc21 | 0.237 µM (active) | inactive |  | inactive | inactive | inactive | inactive | inactive | 0.335 µM (active) |
| C[N+]1(C)[C@@H]2CC(OC(=O)C(O)(c3cccs3)c3cccs3)C[C@H]1[C@@H]1O[C@@H]12 (some centres undefined) | inactive | inactive |  | inactive | inactive | inactive | inactive | inactive | inactive |
| S=C=Nc1ccc(N=C=S)cc1 | inactive | inactive | inactive | inactive | inactive |  | inactive | inactive |  |
| COc1ccc2c(c1)N(C[C@H](C)CN(C)C)c1ccccc1S2 | inactive | inactive | inactive | inactive | inactive | inactive | inactive | inactive |  |
| [O]=[Bi][O]C(=O)[O][Bi]=[O] | inactive | inactive | inactive | inactive | inactive | inactive | inactive | inactive |  |
| COc1cc(NCCCC(C)N)c2ncccc2c1 (centres undefined) | inactive | inactive | inactive | inactive | inactive | inactive | inactive | inactive |  |
| CCN(CC)Cc1cc(Nc2ccnc3cc(Cl)ccc23)ccc1O | inactive | inactive |  | inactive | inactive | inactive | inactive | inactive | inactive |
